Results: the supplement of paper PMC10338343
± gives the standard deviation.

Legend:
[1] = tested on: MILI (PIWIL2) piRISC loaded with piRNA #1 (26 nt); assay: pre-steady-state target cleavage rate (min^-1); guide: piRNA #1 5'p-UGAGGUAGUAGGUUGUAUAGUAUCCA; higher = faster piRNA-guided slicing of the target; settings: auxiliary factor: 500 nM mouse GTSF1
In short: (§1)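 The method was Cleave-'n-Seq, in which uncleaved targets from a transcribed, DNA-blocked target RNA library were sequenced after exposure to active affinity-purified piRISC carrying one synthetic guide, with or without GTSF1 partner protein. Reactions contained 0.1 nM library, 1 nM piRISC and, where present, 500 nM GTSF1 in HEPES–potassium acetate buffer at 33 °C for 0–8 or 0–960 min. Reads were normalised to depth and to weakly complementary targets, three trials were pooled, and k3 was capped at 0.0001 min^-1. The pre-steady-state cleavage rate came from a burst-and-steady-state fit.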

[2] = tested on: EfPiwi piRISC loaded with piRNA #1 (26 nt); assay: pre-steady-state target cleavage rate (min^-1); auxiliary factor: 500 nM Ephydatia muelleri Gtsf1; guide: piRNA #1 5'p-UGAGGUAGUAGGUUGUAUAGUAUCCA; MIWI and MILI are mouse PIWI proteins and EfPiwi is from a freshwater sponge; tags in brackets are library labels; higher = faster piRNA-guided slicing of the target
In short: as §1

Row | Sequence | pre-steady-state target cleavage rate [1] | pre-steady-state target cleavage rate [2]
1 | GGAGACCUAACUAUACAUCCUACUACGUCA | 0.173 ± 0.052 | 
2 | GGAGACCUAUCUAUACAUGCUACUACCUCA | 0.0973 ± 0.012 | 
3 | GGAGACCUAUCUAUCAACCUACUACCUCA | 0.0205 ± 0.0047 | 
4 | GGAGACCUAUCUAUACAACCUAGAACCUCA | 0.00829 ± 0.0026 | 
5 | GGAGACCUAUGAUAUGUUCCUACUAACUCA | < 0.0001 | 
6 | GGAGACCUAUGAUAACAACCUUCUACCUCA | 0.0024 ± 0.0021 | 
7 | GGAGACCUAUCUAUACAAGCUACUACGUCA | 0.112 ± 0.012 | 
8 | GGAGACCAUACUAUAGUUCCUACUACCUCA | 0.156 ± 0.019 | 
9 | GGAGACCAUAGUAUUCAACCUACUACCUCA | 0.11 ± 0.013 | 
10 | GGAGACGAUACUACACAACCUACUACCUCA | 0.203 ± 0.019 | 
11 | GGAGACCUUACUAUACUAGCUACUACCUCA | 0.171 ± 0.012 | 
12 | GGAGACCUAUGUUAACAACCUACUACCUCA | 0.0234 ± 0.0048 | 
13 | GGAGACCUAUCUAUACAAGCUACAACCUCA | 0.169 ± 0.015 | 
14 | GGAGACCUUACUAUACAACCUACUACGACA | 0.119 ± 0.021 | 
15 | GGAGACCUAUGAAAACAACCUACUAGCUCA | 0.00432 ± 0.0025 | 
16 | GGAGACCAUACUAUACAAGCUACUUCCUCA | 0.193 ± 0.016 | 
17 | GGAGACCUAUGUAUACAACCUAGUUCCUCA | 0.00347 ± 0.003 | 
18 | GGAGACCUAUGAAUACAACCUACUACCUGCA | 0.00801 ± 0.004 | 
19 | GGAGACCAUACUAUAGAACCUACUACCACA | 0.0789 ± 0.021 | 
20 | GGAGUGGAUUCUAUACAACCUACUAGCUCA | 0.0603 ± 0.012 | 
21 | GGAGACCAUACUUUACAACCUACAACCUCA | 0.14 ± 0.018 | 
22 | GGAGACCUAACUAUACAAGCUUCUACCUCA | 0.0324 ± 0.01 | 
23 | GGAGACGAUAGUAUACAACGUACUACCUCA | 0.0209 ± 0.0035 | 
24 | GGAGACCAUACUAUACAACCUACUCACCUCA | 0.169 ± 0.015 | 

Row | Sequence | pre-steady-state target cleavage rate [1] | pre-steady-state target cleavage rate [2]
25 | GGAGACCUAUGAUUCAACCUACUACCUCA | 0.0177 ± 0.0042 | 
26 | GGAGACCUAUGAAUACAACCUACUACCUAA | 0.00505 ± 0.0032 | 
27 | GGAGACCAUACUAUUGUACCUACUACCUCA | 0.0647 ± 0.009 | 
28 | GGAGACCUAUGUAUCAACCUACUACCUCA | 0.00951 ± 0.0023 | 
29 | GGAGACCUUACUAUAGAACCUACUACCUGA | 0.0254 ± 0.0086 | 
30 | GGAGACCAUACUAAACAACCUACUACGUCA | 0.0881 ± 0.014 | 
31 | GGAGACCUAAGUAUAGAACCUACUACCUCA | 0.0747 ± 0.013 | 
32 | GGAGACCUUACUAUACAACGUUCUACCUCA | 0.00546 ± 0.0015 | 
33 | GGAGACCUAUGUAUACAACCUACUACCAGA | 0.055 ± 0.009 | 
34 | GGAGAGGAUACUAUUGUACCUACUACCUCA | 0.131 ± 0.0096 | 
35 | GGAGACCUAUCUAUACAACCUUCUUCCUCA | 0.00365 ± 0.0029 | 
36 | GGAGACCUUACUAUACAACCUUCUUCCUCA | 0.00391 ± 0.0031 | 
37 | GGAGACCUAUGAUAACAACCUACCACCUCA | 0.00342 ± 0.0032 | 
38 | GGAGACCAUACUAUACAAGCUACUAGCUCA | 0.0756 ± 0.022 | 
39 | GGAGACCUAUGUAUACAACCUACAACGUCA | 0.00278 ± 0.0027 | 
40 | GGAGACCUAACUAUACAACCUACUUCGUCA | 0.0423 ± 0.017 | 
41 | GGAGAGGAUACUAUACAACGUACAACCUCA | 0.0104 ± 0.0029 | 0.00357 ± 0.0017
42 | GGAGUGGAUACUAUACAACCAACUACCUGA | 0.00303 ± 0.0022 | 0.00303 ± 0.0013
43 | GGAGAGGAUACUAUACAACCUACUAACUCA | 0.0462 ± 0.014 | 0.00561 ± 0.0029
44 | GGAGACCAUACUAUUCAACCUACUAGCUCA | 0.11 ± 0.019 | 0.00459 ± 0.0044
45 | GGAGACCUAUCUAUACAACCUGCUACCUCA | 0.0162 ± 0.0048 | 0.00697 ± 0.0045
46 | GGAGACCUAACUAUACAACCUGCUACCUCA | 0.0157 ± 0.0084 | 0.0127 ± 0.005
47 | GGAGUGGUAUCUAUACAACCUACUACCUCA | 0.136 ± 0.0091 | 0.0613 ± 0.023
48 | GGAGUGGAUACUAGUACAACCUACUACCUCA | 0.141 ± 0.011 | 0.175 ± 0.056

Row | Sequence | pre-steady-state target cleavage rate [1] | pre-steady-state target cleavage rate [2]
49 | GGAGACCUAACUAUACAACCUACUACCUACA | 0.165 ± 0.023 | 0.00795 ± 0.0042
50 | GGAGUGGAUACUUUACAAGCUACUACCUCA | 0.192 ± 0.013 | 0.00397 ± 0.0024
51 | GGAGACCUAUGAUUACAUCCUACUUCCUCA | 0.00764 ± 0.0027 | 
52 | GGAGUGGAUACUAUACAACCUACUCCCUCA | 0.0191 ± 0.0045 | 0.00426 ± 0.0017
53 | GGAGACCUGACUAUACAACCUACUACCUCA | 0.125 ± 0.028 | 0.0243 ± 0.01
54 | GGAGACCUAACUAAUACAACCUACUACCUCA | 0.103 ± 0.025 | 0.0103 ± 0.0044
55 | GGAGUGGAUACUAUACUACGUACUACCUCA | 0.042 ± 0.0043 | 0.00381 ± 0.0021
56 | GGAGACCAUACUAGACAACCUACUACCUCA | 0.151 ± 0.014 | 0.0249 ± 0.01
57 | GGAGAGGAGUACUAUACAACCUACUACCUCA | 0.0702 ± 0.0063 | 0.00348 ± 0.003
58 | GGAGACCUAUGAUAUGUAUCCUACUACCUCA | 0.0082 ± 0.0021 | 
59 | GGAGUGGACACUAUACAACCUACUACCUCA | 0.241 ± 0.025 | 0.115 ± 0.041
60 | GGAGACGAUACUAUACAACCUACUACACUCA | 0.202 ± 0.03 | 0.00494 ± 0.0019
61 | GGAGACCUAUGUAAACUACCUACUACCUCA | 0.00288 ± 0.0026 | 
62 | GGAGACCAUACCUAUACAACCUACUACCUCA | 0.152 ± 0.034 | 0.0273 ± 0.011
63 | GGAGUGGAUACUAUACAACCUAUUACCUCA | 0.158 ± 0.014 | 0.0922 ± 0.034
64 | GGAGACCUAUGUAUUCAACCUACUACCUCA | 0.0588 ± 0.0091 | 
65 | GGAGAGGAUACUAUUCAACCUACUACCACA | 0.169 ± 0.017 | 0.00331 ± 0.0019
66 | GGAGACCUAUGUAUACAACCUACUACCACA | 0.0991 ± 0.01 | 
67 | GGAGACCUUACUAUACAACCUACUCCCUCA | 0.0992 ± 0.015 | 0.00342 ± 0.0031
68 | GGAGACCAUACUAUACAACCUACUACCCCA | 0.156 ± 0.024 | 0.00577 ± 0.0028
69 | GGAGUGGAUACUACACAACCUACUACCUCA | 0.175 ± 0.011 | 0.082 ± 0.029
70 | GGAGACCUAUGAUUACAACCUACUCACCUCA | 0.00473 ± 0.0023 | < 0.0001
